Assay outcomes: PubChem, National Center for Advancing Translational Sciences (NCATS)
ERK EGF inh: qHTS Assay for Inhibitors of the ERK Signaling Pathway using a Homogeneous Screening Assay; Stimulation with EGF; HEK293-V1b, EGF-stimulated phospho-ERK AlphaScreen; Potency, µM (top dose mostly 11.5 µM), for the others: at the highest dose activity change, negative = inhibition, usual class: inhibitors; 130,000 tested, 0.41% active;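 also: potency is read from the fitted curve at half-maximal effect; plate controls were stimulated vehicle wells for no effect and unstimulated vehicle basal for full effect; nearly all actives have a fitted effect of over 55% in size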
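Homogeneous cell-based phospho-ERK assay: HEK293/V1b cells in 1% FBS, compound 30 min then EGF 5 min, AlphaScreen luminescence. Activity normalized between DMSO and 25 nM EGF controls; AC50 from Hill modelling.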
pERK EGF inh: Confirmation Concentration-Response Assay for Inhibitors of the ERK Signaling Pathway using a Homogeneous Screening Assay; Stimulation with EGF; HEK293 EGF-stimulated ERK phosphorylation, AlphaScreen; 60 tested, 60% active; AID 1725, 2009; Potency, µM (titrated, usually from 57.5 µM), without a hit: top-dose activity change, negative = inhibition, most hits filed as inhibitors; shares compounds with ERK EGF inh
cRaf kinase inh: Assay for Inhibitors of the ERK Signaling Pathway using a Homogeneous Screening Assay: c-Raf Inhibition; activity change, negative = inhibition, % at 76.9 µM; c-Raf kinase inhibition, homogeneous biochemical assay; shares compounds with ERK EGF inh; 70 tested, under 10 active
MEK1 kinase inh: Assay for Inhibitors of the ERK Signaling Pathway using a Homogeneous Screening Assay: MEK Inhibition; shares compounds with ERK EGF inh; homogeneous MEK kinase activity assay, ERK pathway; Potency, µM (top dose mostly 76.9 µM), for inactives: at the highest dose activity change, negative = inhibition, most hits filed as inhibitors; 70 tested, under 10 active
Target sequence (Q02750 whole entry, looked up): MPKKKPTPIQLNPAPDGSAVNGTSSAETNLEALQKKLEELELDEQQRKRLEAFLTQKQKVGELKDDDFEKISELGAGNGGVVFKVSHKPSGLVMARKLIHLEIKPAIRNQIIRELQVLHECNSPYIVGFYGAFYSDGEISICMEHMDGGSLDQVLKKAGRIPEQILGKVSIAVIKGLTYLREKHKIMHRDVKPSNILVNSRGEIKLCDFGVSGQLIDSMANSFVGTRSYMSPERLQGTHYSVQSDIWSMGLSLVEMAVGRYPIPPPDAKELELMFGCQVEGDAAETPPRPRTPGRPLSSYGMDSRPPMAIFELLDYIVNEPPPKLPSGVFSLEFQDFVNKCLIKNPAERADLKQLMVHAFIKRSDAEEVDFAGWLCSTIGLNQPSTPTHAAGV
* = called active by the depositor; [ ] = dose if it differs, or a comment. Many of the other results were omitted from the sample, so hits are more common in it than they were. Calls follow the shape of the dose curve; as a rule, active = well fitted curve in the direction sought with a large enough effect; inconclusive = small, poorly fitted or top-dose-only effect, or another doubt; inactive = no such curve, though single readings can be large; an effect the other way counts as inactive or inconclusive.

CCOc1cc(/C=C2/NC(=O)N(CC(=O)OC)C2=O)ccc1OC was read as ERK EGF inh -3%.
For Cc1cc(O)cc(O)c1C(=O)OC1(C)C(=O)C=C2C=C(/C=C/CO)OC=C2C1=O (stereo not drawn) the results were ERK EGF inh -3%.
`COc1cc(C(=O)O)ccc1O` gave ERK EGF inh 1%.
`CCN(CC)c1ccc(NC2=C(Cl)C(=O)c3ccccc3C2=O)cc1` gave ERK EGF inh 10µM*.
Screening CCN1C(=C(C#N)C#N)C=Cc2cc(C)ccc21 returned ERK EGF inh -5%.
For O=C(N/N=C/c1cccnc1)c1ccccc1OCc1cccc(Br)c1 the results were ERK EGF inh 1%.
`Cc1cc(/C=C2\SC(=S)N(C)C2=O)c(C)n1-c1cccc(O)c1` gave ERK EGF inh 28µM*.
`COc1ccc(N=C2C(=Nc3ccc(OC)cc3)N(c3ccc(OC)cc3)C(=S)N2c2ccccc2)cc1` gave pERK EGF inh 8.9µM*, cRaf kinase inh -6 and MEK1 kinase inh -10%.
`Cc1nn(-c2ccccc2)c(N)c1C1(O)C(=O)N(C)c2ccccc21` (stereo not drawn) gave ERK EGF inh 7%.
`CCOC(=O)C12CC1/C(=N/O)c1ccccc1O2` (stereo not drawn) gave ERK EGF inh 12%.
For COCCn1c(=O)c(C)nc2cnc(N3CCNCC3)nc21 the results were ERK EGF inh 6%.
Screening COc1ccc(-n2c(=O)c(CCc3ccccc3)nc3cnc(N(C)C)nc32)cc1 returned ERK EGF inh 4%.
For CC(=O)c1cnc(Nc2ccc(C)cc2)s1 the results were ERK EGF inh -5%.
For COc1ccc(N2C(=O)C3C(C2=O)C3(c2ccccc2)c2ccccc2)cc1 (stereo not drawn) the results were ERK EGF inh -4%[57.5 µM].
`Oc1ccc2ccccc2c1CN1CCN(c2ccccc2F)CC1` gave ERK EGF inh 0%.
For Cc1cccc(CNc2ncnc3ccc(-c4cccc(NS(C)(=O)=O)c4)cc23)c1 the results were ERK EGF inh 6.3µM*, pERK EGF inh 11µM*, cRaf kinase inh inconclusive and MEK1 kinase inh 1%.
For CN1/C(=C\C(=O)CSc2nncn2C)C(C)(C)c2ccccc21 the results were ERK EGF inh 2%.
Screening N#C/C(=C(/N)Sc1ccc(N)cc1)c1ccccc1C(F)(F)F returned ERK EGF inh 0.89µM*, cRaf kinase inh 12 and MEK1 kinase inh -16%.
For O=C1c2ccc(O)c(O)c2C(=O)c2c(O)ccc(O)c21 the results were ERK EGF inh 7.9µM*, pERK EGF inh 10µM*, cRaf kinase inh inconclusive and MEK1 kinase inh inconclusive.
Nc1ncnc2c1ncn2[C@@H]1O[C@H](COP(=O)(O)O)[C@@H](O)[C@@H]1O was read as ERK EGF inh 6%[25.7 µM].
O=C1NC(O)=NC1(c1ccccc1)c1ccccc1 was read as ERK EGF inh -5%.
Screening O=C(/C=C/c1ccncc1)c1cc(Cl)ccc1O returned ERK EGF inh 9%[57.5 µM].
Screening O=c1cc(-c2ccc(O)cc2)oc2cccc(O)c12 returned ERK EGF inh -4%, pERK EGF inh -12%, cRaf kinase inh inconclusive and MEK1 kinase inh -6%.
Cc1ccc(Nc2ncnc3sc(C)c(C)c23)cc1 was read as ERK EGF inh 8.9µM*, pERK EGF inh 11µM*, cRaf kinase inh inconclusive and MEK1 kinase inh -18%.
Screening COc1cc(/C=N/Nc2cc(C)nc(NS(=O)(=O)c3ccc(C)cc3)n2)ccc1O returned ERK EGF inh -2%.
`CC(C)[C@@H](CC(=O)N[C@@H]1CCCC[C@H]1C(=O)N[C@H](CC(=O)N[C@@H](CCC(=O)O)CC(=O)O)Cc1c[nH]c2ccccc12)NC(=O)C[C@H](CO)NC(=O)[C@@H]1CNCC[C@H]1N` gave ERK EGF inh -19%.
O=C(O)C1C2C=CC(C2)C1C(=O)NCc1ccc(Cl)c(Cl)c1 (stereo not drawn) was read as ERK EGF inh 6%.
For COc1ccc(C2=C(Nc3ccccc3)c3ccccc3C2=O)cc1 the results were ERK EGF inh -2%.
`CC(C)C[C@H]1C(=O)N2CCCC2[C@]2(O)O[C@](NC(=O)[C@@H]3C=C4c5cccc6[nH]c(Br)c(c56)C[C@H]4N(C)C3)(C(C)C)C(=O)N12` (stereo partly drawn) gave ERK EGF inh -1%.
For C=CCOC[C@@H]1CN2[C@H](c3ccc(Br)cc3)[C@@H](C)CC[C@H]2C(=O)O1 the results were ERK EGF inh 2%.
`CN1/C(=C/C=C(C#N)C#N)C=Cc2ccccc21` gave ERK EGF inh -10%[57.5 µM].
For CCN(CC)CCCCn1c(-c2ccccc2)nc2c(N(CCOC)CCOC)nc(C)nc21 the results were ERK EGF inh -21%.
For COC(=O)[C@@]1(Cc2ccc(OC)cc2)[C@@H]2C(=CC(=O)[C@H]2CC(=O)C(=O)N(C)C)CN1C(=O)c1ccccc1 the results were ERK EGF inh 0%.
`C#CCOCCOCCOCCNc1nc(N2CCN(C(=O)[C@H](CCCCN)n3cc(C(N)COC(=O)C(F)(F)F)nn3)CC2)nc(N2CCN(C(=O)[C@H](CCCCN)n3cc(C(N)CC(C)C)nn3)CC2)n1` (stereo partly drawn) gave ERK EGF inh 11%[57.5 µM].
O=C(CCBr)N1CCN(C(=O)CCBr)CC1 was read as ERK EGF inh -10%.
For CCCCCCCCCCCCCCCC(=O)NCC(=O)O the results were ERK EGF inh 4%.
CCOC(=O)C1=C(N)Oc2cc(O)ccc2C1c1ccc([N+](=O)[O-])cc1 (stereo not drawn) was read as ERK EGF inh 18µM*.
Screening Cc1onc(-c2ccc(Cl)cc2Cl)c1-c1csc(N/N=C/c2ccccc2Cl)n1 returned ERK EGF inh -4%[57.5 µM].
`O=C(O)c1cccc(NC2=C(N3CCOCC3)C(=O)c3ccccc3C2=O)c1` gave ERK EGF inh 6%[57.5 µM].
`COc1ccc(/C=C2/SC(=O)N(CC(=O)NCCC(C)C)C2=O)cc1OC` gave ERK EGF inh -7%.
COc1ccccc1NS(=O)(=O)c1cccc(NC(=O)Cc2cccs2)c1 was read as ERK EGF inh 1%.
For COc1ccccc1N1C(=O)C2CCC(c3ccccc3)CC2C1=O (stereo not drawn) the results were ERK EGF inh 5%.
CS(=O)(=O)N1CCC2(CCN(Cc3ccc(C#N)cc3)CC2)CC1 was read as ERK EGF inh 1%.
`COc1cc(C(=O)Nc2nnc(C)s2)c([N+](=O)[O-])cc1OC` gave ERK EGF inh 8%[57.5 µM].
COc1ccc2c(c1)C(=O)[C@H](OC(=O)NCCOc1ccccc1)[C@@H](c1ccc(OC)c(Br)c1)O2 was read as ERK EGF inh -3%.
For CCNc1nc(NC(C)(C)C)nc(N2CCCCC2)n1 the results were ERK EGF inh -6%.
Screening N#CC(C#N)=C1C=CC=CN1/C(=C\c1ccco1)C(=O)c1ccc(Cl)cc1 returned ERK EGF inh 10µM*, pERK EGF inh inconclusive, cRaf kinase inh -15 and MEK1 kinase inh -19%.
`O=C(NC(=S)N(CC1CCC1)CC1CCCO1)c1cccc([N+](=O)[O-])c1` (stereo not drawn) gave ERK EGF inh 1%.
For Cc1sc2ncnc(Sc3nnnn3-c3ccc(Cl)cc3)c2c1C the results were pERK EGF inh -3%, cRaf kinase inh -12 and MEK1 kinase inh 3%.
Screening O=C1C(NS(=O)(=O)c2ccc(Cl)cc2)=C(N2CCCCC2)C(=O)c2ccccc21 returned ERK EGF inh 14µM*.
For O=C(N/N=C/c1cn(-c2ccccc2)nc1-c1cc2ccccc2o1)c1ccncc1 the results were ERK EGF inh 1%.
